# Laboratory results as given in PubChem BioAssay (EPA / NIEHS).
# Inconclusive results are not listed. Activity calls are given as the source filed them. How the source made its calls: active means hit-call score of the fitted dose curve at least 0.9, where 1 is the maximum; inconclusive means response in the unintended direction; inactive means score below 0.9.
# Key:
# [1] = target: human Matrix Metalloproteinase-3 (MMP3), MMP3 (gene 4314) (UniProt P08254); assay: NVS_ENZ_hMMP3: NovaScreen (NVS) Enzymatic Assay for human Matrix Metalloproteinase-3 (MMP3) (AID 2283185)
# Sequence of human Matrix Metalloproteinase-3 (MMP3), MMP3 (gene 4314) (P08254 whole entry, looked up): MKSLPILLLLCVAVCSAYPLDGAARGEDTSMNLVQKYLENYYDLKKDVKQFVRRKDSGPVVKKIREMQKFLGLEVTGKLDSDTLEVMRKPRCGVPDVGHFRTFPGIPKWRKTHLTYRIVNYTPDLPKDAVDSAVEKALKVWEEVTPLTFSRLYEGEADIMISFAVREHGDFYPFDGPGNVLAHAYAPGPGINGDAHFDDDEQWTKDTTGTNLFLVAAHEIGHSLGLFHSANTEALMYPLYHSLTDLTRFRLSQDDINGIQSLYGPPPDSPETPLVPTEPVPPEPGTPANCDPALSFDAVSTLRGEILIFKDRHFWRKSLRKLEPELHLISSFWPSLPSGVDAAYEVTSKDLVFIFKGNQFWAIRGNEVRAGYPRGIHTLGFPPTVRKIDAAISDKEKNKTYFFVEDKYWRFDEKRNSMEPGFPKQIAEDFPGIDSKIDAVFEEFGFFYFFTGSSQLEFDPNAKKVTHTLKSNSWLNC
# Procedure, shortened: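 Fluorescent substrate turnover by recombinant MMP3 read after 1 h, signal loss scored against DMSO. Compounds first run in duplicate at 25 uM single dose, then actives confirmed by concentration series.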
# [2] = target: human NIMA (Never In Mitosis Gene A)-Related Kinase 2 (NEK2), NEK2 (gene 4751) (UniProt P51955); assay: NVS_ENZ_hNEK2: NovaScreen (NVS) Enzymatic Assay for human NIMA (Never In Mitosis Gene A)-Related Kinase 2 (NEK2) (AID 2283188)
# Sequence of human NIMA (Never In Mitosis Gene A)-Related Kinase 2 (NEK2), NEK2 (gene 4751) (P51955 whole entry, looked up): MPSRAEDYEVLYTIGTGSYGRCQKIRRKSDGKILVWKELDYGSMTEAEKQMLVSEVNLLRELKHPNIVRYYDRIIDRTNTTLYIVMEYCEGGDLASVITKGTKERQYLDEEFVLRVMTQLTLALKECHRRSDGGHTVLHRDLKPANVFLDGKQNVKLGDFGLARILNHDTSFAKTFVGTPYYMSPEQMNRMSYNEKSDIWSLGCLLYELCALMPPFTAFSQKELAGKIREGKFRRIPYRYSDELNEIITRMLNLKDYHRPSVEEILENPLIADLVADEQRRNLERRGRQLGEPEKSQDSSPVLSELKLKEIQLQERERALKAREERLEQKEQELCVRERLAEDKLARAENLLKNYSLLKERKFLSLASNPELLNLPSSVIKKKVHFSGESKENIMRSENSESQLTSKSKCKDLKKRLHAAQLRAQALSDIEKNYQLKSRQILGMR
# Procedure, shortened: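 Compounds were first screened in duplicate at 25 uM, with actives followed up in concentration series. Recombinant NEK2 activity, cell-free, was read 1 h after dosing by fluorescence intensity after mobility-shift separation. Signal loss was scored against DMSO.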
# [3] = target: human Phosphoinositide 3-kinase alpha (PI3Ka), PIK3CA (gene 5290) (UniProt P42336); assay: NVS_ENZ_hPI3Ka: NovaScreen (NVS) Enzymatic Assay for human Phosphoinositide 3-kinase alpha (PI3Ka) (AID 2283196)
# Sequence of human Phosphoinositide 3-kinase alpha (PI3Ka), PIK3CA (gene 5290) (P42336 whole entry, looked up): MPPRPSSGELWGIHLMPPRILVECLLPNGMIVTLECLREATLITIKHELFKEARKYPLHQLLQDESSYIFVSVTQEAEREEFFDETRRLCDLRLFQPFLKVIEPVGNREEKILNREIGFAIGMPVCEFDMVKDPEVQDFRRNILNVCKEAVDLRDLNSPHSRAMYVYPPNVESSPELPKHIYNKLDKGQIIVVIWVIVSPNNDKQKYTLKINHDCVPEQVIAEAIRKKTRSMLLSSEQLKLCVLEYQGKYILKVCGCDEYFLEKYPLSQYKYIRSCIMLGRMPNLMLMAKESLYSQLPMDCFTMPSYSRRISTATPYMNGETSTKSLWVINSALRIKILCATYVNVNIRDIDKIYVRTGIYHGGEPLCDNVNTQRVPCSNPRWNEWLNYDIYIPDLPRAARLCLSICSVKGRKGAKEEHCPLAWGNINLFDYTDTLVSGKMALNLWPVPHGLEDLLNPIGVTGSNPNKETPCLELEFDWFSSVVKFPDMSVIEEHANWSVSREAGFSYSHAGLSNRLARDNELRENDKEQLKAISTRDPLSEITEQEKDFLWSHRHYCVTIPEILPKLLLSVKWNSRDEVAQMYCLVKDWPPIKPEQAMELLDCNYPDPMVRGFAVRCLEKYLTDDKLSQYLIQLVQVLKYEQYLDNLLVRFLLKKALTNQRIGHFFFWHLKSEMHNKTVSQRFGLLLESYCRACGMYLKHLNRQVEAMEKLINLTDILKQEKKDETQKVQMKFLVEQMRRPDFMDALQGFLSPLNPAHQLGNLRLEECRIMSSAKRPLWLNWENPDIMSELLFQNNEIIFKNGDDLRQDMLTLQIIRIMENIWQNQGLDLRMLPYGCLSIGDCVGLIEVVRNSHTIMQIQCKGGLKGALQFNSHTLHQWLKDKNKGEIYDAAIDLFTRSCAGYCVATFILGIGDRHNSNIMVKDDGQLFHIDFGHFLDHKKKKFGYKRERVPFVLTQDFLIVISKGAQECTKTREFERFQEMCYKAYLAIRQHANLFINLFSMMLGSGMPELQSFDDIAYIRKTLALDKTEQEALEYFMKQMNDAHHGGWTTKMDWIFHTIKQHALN
# Procedure, shortened: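 Chemicals were first screened at 25 uM in duplicate, then hits were run as concentration series up to 50 uM. Enzyme activity was measured by fluorescence after mobility-shift separation, with loss of signal relative to DMSO taken as activity.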
# [4] = target: PPP2CA (gene 5515) (UniProt P67775); assay: NVS_ENZ_hPPP2CA: NovaScreen (NVS) Enzymatic Assay for human Protein Phosphatase 2 Aatalytic subunit Alpha (PPP2CA) (AID 2283199)
# Sequence of PPP2CA (gene 5515) (P67775 whole entry, looked up): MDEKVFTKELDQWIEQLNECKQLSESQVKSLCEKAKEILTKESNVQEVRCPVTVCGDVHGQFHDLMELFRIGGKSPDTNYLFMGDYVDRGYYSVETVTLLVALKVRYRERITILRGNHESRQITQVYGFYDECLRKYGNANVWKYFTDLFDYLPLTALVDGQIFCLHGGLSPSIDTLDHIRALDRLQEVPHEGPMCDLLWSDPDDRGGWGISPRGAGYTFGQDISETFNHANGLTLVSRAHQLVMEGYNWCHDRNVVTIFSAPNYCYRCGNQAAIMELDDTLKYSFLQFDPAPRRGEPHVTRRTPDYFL
# Procedure, shortened: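 Cell-free phosphatase activity: fluorescent substrate turnover by recombinant human enzyme, resolved by mobility shift at 1.33 h. Compounds passing the 25 uM duplicate primary screen were rerun in singleton series with a 50 uM top concentration.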
smiles,measurement,setting,value
COC(=O)c1c(C(F)F)nc(C(F)(F)F)c(C2=NCCS2)c1CC(C)C,outcome,[1],inactive
Cn1c(-c2ccccc2)cc(-c2ccccc2)[n+]1C,outcome,[2],inactive
COC(=O)N(C(=O)N1CO[C@@]2(C(=O)OC)Cc3cc(Cl)ccc3C2=N1)c1ccc(OC(F)(F)F)cc1,outcome,[2],inactive
O=C(O)c1c(Cl)ccc2cc(Cl)cnc12,outcome,[3],inactive
N#CN=C1SCCN1Cc1ccc(Cl)nc1,outcome,[4],inactive
